Assay outcomes from PubChem.
SKN-1 inh: suppressors of acrylamide-induced Pgst-4::GFP reporter in worms, primary screen, SKN-1 inhibitor project, whole organism, uHTS, GFP/RFP fluorescence ratio, strain VP596; AID 624304, 2012; 360,000 compounds, 0.49% hits; C. elegans VP596 Pgst-4::GFP/RFP ratio, 24 h; inhibition, % at 21.8 µM;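 active = interference check ratio from 0.5 to 1.5 plus GFP to RFP signal ratio inhibition reaching or exceeding a fixed threshold, cut at about 30% in these data, passing the limit was not always enough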
CHRM1 antagonist: human M1 muscarinic receptor antagonists, primary screen, CHO-K1 cells, Fluo-8 calcium fluorescence, 1536-well | Muscarinic acetylcholine receptor M1 (Homo sapiens), P11229 | CHO-K1 hM1, ACh EC80 antagonist | inhibition, % at 3 µM | 360,000 compounds, 1.3% hits | AID 588852, 2011;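 active = percent inhibition above its own plate's cutoff, namely the mean of that plate's compound wells plus 3 SD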;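 note: peak over basal fluorescence ratio during 140 s after agonist addition; 0% = ACh EC80 plus DMSO and 100% = DMSO alone without agonist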
CHRM1 PAM: human M1 muscarinic receptor positive allosteric modulators, primary screen, CHO-K1 cells, Fluo-8 calcium fluorescence, 1536-well. Muscarinic acetylcholine receptor M1 (Homo sapiens), P11229. CHO-K1 hM1, ACh EC20; 0% = ACh EC20, 100% = maximal ACh. activation, % at 3 µM. 360,000 compounds, 0.088% hits. AID 588819, 2011; in the data active = activation above about 19%, passing the limit was not always enough
Myeloid diff MLP: induction of myeloid progenitor differentiation, primary screen, cell-based, flow cytometry, MLPCN library | ER-HoxA9 myeloid progenitors, lysozyme-GFP differentiation | calls only at 10 µM | 360,000 compounds, 1% hits;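 active = normalized GFP-positive differentiation at or above the plate's own cutoff, the solvent-only control mean plus 3 SD; inconclusive = no clear call, values can overlap the other calls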;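 note: cells exposed to compound for four days before flow analysis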
CHRM1 agonist: human M1 muscarinic receptor agonists, primary screen, Fluo-8 calcium fluorescence, CHO-K1 cells, HTS | Muscarinic acetylcholine receptor M1 (Homo sapiens), P11229 | CHO-K1 hM1, agonist mode; 0% DMSO, 100% acetylcholine EC100 | activation, % at 3 µM | 360,000 compounds, 0.33% hits;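 active = activation above the run's mean compound activation plus 3 SD, cut at about 16% in these data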;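 note: peak over basal fluorescence ratio within a 140 s kinetic read after compound addition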
ATG4B inh: ATG4B protease inhibitors, primary screen, biochemical, fluorescence, uHTS | inhibition, % at 8.33 µM | AID 504462, 2011 | 340,000 compounds, 0.51% hits | ATG4B cleavage of LC3-PLA2, NBD-HPC fluorescence, 1 h; in the data active = inhibition above about 40%
Target sequence (Q9Y4P1 whole entry, looked up): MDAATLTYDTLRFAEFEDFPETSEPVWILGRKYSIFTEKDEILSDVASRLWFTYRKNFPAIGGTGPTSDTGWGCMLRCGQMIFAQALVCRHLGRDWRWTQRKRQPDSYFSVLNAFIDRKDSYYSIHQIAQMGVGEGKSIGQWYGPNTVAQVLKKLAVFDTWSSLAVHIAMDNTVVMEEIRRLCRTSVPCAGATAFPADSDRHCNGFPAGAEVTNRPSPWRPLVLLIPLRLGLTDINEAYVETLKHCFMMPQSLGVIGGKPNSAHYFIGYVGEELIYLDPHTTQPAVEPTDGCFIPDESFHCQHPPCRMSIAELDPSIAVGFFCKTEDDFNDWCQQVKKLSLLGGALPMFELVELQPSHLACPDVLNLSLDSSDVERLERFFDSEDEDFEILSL
Starred values were filed as active, the others as inactive; i = inactive; ? = inconclusive; . = no result given; + = active, no number. The list is not random: actives were taken first. Their share in the collection is about 3.5%.

SMILES | SKN-1 inh | CHRM1 antagonist | CHRM1 PAM | Myeloid diff MLP | CHRM1 agonist | ATG4B inh
COc1cc(/C=C/C(=O)OCC(=O)NC(=O)NC2CCCCC2)ccc1OC(F)F | 9.5 | -9.4 | 7.8 | i | -2.1 | -6.7
O=C(Nc1nc2c(ccc3ccccc32)s1)c1ccco1 | 80.6* | -11.5 | 5.6 | i | -2.9 | -13.4
O=C(O)c1cc(S(=O)(=O)Nc2cccc3ccccc23)c(Cl)cc1Cl | 15.4 | -14.0 | 12.8 | i | -6.0 | -3.2
CN(NS(C)(=O)=O)c1c(C#N)c(C(F)(F)F)nn1C | 8.2 | -5.4 | 4.1 | i | -5.6 | 10.8
CN(C)c1cccc(O)c1 | 47.2* | -18.4 | 7.8 | i | 1.5 | -1.0
CC1CCCCC1NC(=O)CO/N=C/c1ccccc1OC(F)F (stereo not drawn) | 0.2 | -10.0 | 9.1 | ? | -8.8 | 12.2
CN(C)c1ccc(/C=C(/C#N)C(=O)Nc2nc3c(s2)CCN(Cc2ccccc2)C3)cc1 | 47.6* | 23.9* | -14.9 | + | 18.7* | -11.3
Cc1ccc(C2C(C#N)=C(N)SC(N)=C2C#N)c(C)c1 | 8.8 | 11.6 | -2.6 | + | 19.6* | 6.3
O=C(COc1ccc(F)cc1)N/N=C/c1cccc2cccnc12 | 11.4 | -12.4 | 7.2 | i | 0.2 | 36.1
COc1cccc(N=Nc2ccc3cccnc3c2O)c1 | 16.6 | 31.4* | -20.1 | ? | 30.1* | 1.2
Cc1nc2nc(SCC(=O)NCCCN3CCCC(C)C3)nn2c(C)c1Cc1ccccc1Cl (stereo not drawn) | 30.9 | 63.2* | -23.8 | i | 1.4 | -4.5
NC(=O)c1oc2ccccc2c1NC(=O)c1ccc(F)cc1 | 20.2 | 61.7* | -29.7 | i | -5.7 | -3.7
COc1ccccc1N1CCN(Cc2nc(-c3ccc(F)cc3)oc2C)CC1 | -7.1 | 3.0 | -0.1 | i | -8.9 | -1.7
O=C(CCS(=O)(=O)c1ccccc1)Nc1nc(-c2ccc(F)cc2)cs1 | -5.9 | 9.5 | -11.4 | + | 2.1 | -13.4
Cc1onc(-c2c(F)cccc2Cl)c1C(=O)Nc1cc(S(=O)(=O)N2CCCCC2)ccc1O | -6.1 | 47.2* | -21.3 | i | -3.3 | -6.6
CCc1nnc(NC(=O)CSc2nccn2-c2cccc(C)c2)s1 | 10.8 | -6.7 | 9.7 | + | -0.2 | -4.1
CS(=O)(=O)N1Cc2cc(C(=O)NCC3CCCCC3)nc(-c3cccc(-c4cccnc4)c3)c2[C@H]1CCO | -6.0 | . | . | i | . | .
CCS(=O)(=O)NC(=O)C1(C)CCN1C(=O)Cc1ccc(Cl)cc1Cl (stereo not drawn) | -6.7 | -18.7 | 7.8 | i | -2.6 | .
COc1ccc(N2CC(C(=O)N3CCN(c4ccccc4OC)CC3)CC2=O)cc1 (stereo not drawn) | 17.5 | -19.1 | 11.2 | i | -3.0 | -10.8
O=C(NCCCn1cccn1)C1CCC(=O)N(Cc2ccccc2F)C1 (stereo not drawn) | 15.9 | -5.2 | 2.5 | i | -3.5 | -0.4
O=C(CNC1CCN(Cc2ccccc2)CC1)Nc1ccc(S(=O)(=O)N2CCCCC2)cc1 | 0.7 | 44.3* | -23.6 | i | -7.4 | 2.8
COc1ccc2c(c1)Cc1sc(NC(=O)c3ccccc3)nc1-2 | 42.5* | -19.3 | 3.7 | i | -4.5 | -2.2
Cc1nn(-c2ccccc2)c(C)c1C(=O)OC(C)C(=O)NC1CCCCC1C (stereo not drawn) | 8.3 | 29.6* | -14.2 | i | 1.3 | -5.7
O=C(COC(=O)CCC1CCCC1)Nc1ccc(Cl)cn1 | 40.9* | 15.8 | -8.1 | i | -1.8 | -4.8
O=C(CCl)NC1(C(=O)O)CCCC1 | 8.7 | -11.6 | 5.7 | i | -2.7 | .
SMILES | SKN-1 inh | CHRM1 antagonist | CHRM1 PAM | Myeloid diff MLP | CHRM1 agonist | ATG4B inh
CN(C)C(CNC(=O)CN1C(=O)NC2(CCCC2)C1=O)c1ccccc1 (stereo not drawn) | -4.7 | 47.9* | -22.2 | i | -8.3 | -1.1
CC(=O)c1c(C)[nH]c(C(=O)OCCCCN2C(=O)c3ccccc3C2=O)c1C | -4.6 | 39.6* | -13.2 | i | 5.2 | -12.3
COc1cccc(CC2(CO)CCCN(Cc3cn[nH]c3-c3ccccc3)C2)c1 (stereo not drawn) | -11.6 | -4.9 | 4.2 | + | -8.8 | -9.3
CCOC(=O)C(=O)Cc1cccnn1 | 19.0 | 6.4 | -8.3 | i | 0.7 | 1.3
Nc1nc2c(s1)CCc1ccccc1-2 | 14.5 | -4.2 | 1.9 | i | -7.4 | -0.7
COc1ccc(NC(=O)C(Cc2cc(C)cc(C)c2)C(C)C(=O)O)cc1 (stereo not drawn) | 0.2 | -16.8 | 7.8 | i | -1.5 | 5.4
COc1cccc(CN(C)C(=O)CCNC(=O)c2ccco2)c1 | -3.4 | -4.1 | 8.5 | i | -3.7 | -5.9
COc1ccc(NS(=O)(=O)c2ccc(N3CCCCC3)c(N)c2)cc1 | -7.8 | 35.7* | -12.9 | i | -0.6 | -8.8
COc1ccccc1C(=O)Nc1ccc2c(c1)nc(CCNC(C)=O)n2C | -1.5 | -3.7 | 3.5 | i | -5.0 | -3.1
Cc1cc(C(=O)OCC(=O)NC2(C#N)CCCCC2)c(C)o1 | 12.6 | -7.2 | 7.3 | i | -2.2 | -5.4
Cc1ccc2c(c1)C(c1ccccc1)N(C(=O)c1ccc(Br)o1)CC(=O)N2 (stereo not drawn) | 7.2 | -13.5 | 3.4 | i | -1.5 | -10.1
COC(=O)[C@@H]1CCCN1C(=O)c1ccc(OC2CCN(Cc3ccccn3)CC2)cc1 | -12.5 | -21.9 | 27.6* | i | -3.8 | 6.0
CCOC(=O)C(C(=O)Cc1ccccc1)c1ccccc1 (stereo not drawn) | 7.1 | 10.9 | -4.6 | i | -7.8 | -0.8
COc1ccc(CS(=O)(=O)CC(C)(O)c2ccc(Cl)cc2)cc1 (stereo not drawn) | -7.5 | 1.6 | 11.3 | . | 2.0 | -14.0
O=C(CCc1nc2ccccc2c(=O)[nH]1)Nc1nnc(SCc2ccccc2F)s1 | 1.4 | 48.6* | -26.8 | i | -8.4 | -10.9
O=S(=O)(N=C1C=CC(=NS(=O)(=O)c2ccccc2)c2ccccc21)c1ccccc1 | -9.0 | -12.8 | 9.5 | + | -1.9 | .
CNc1snc(C)c1C(=O)OCC(=O)c1ccc(Cl)cc1 | -6.2 | 34.6* | -14.7 | i | -1.0 | -0.5
CCCCn1c(N)c(N(CCOC)C(=O)c2ccc3c(c2)C(=O)N(c2ccccc2C)C3=O)c(=O)[nH]c1=O | 1.4 | 33.0* | -0.7 | i | -2.4 | -1.4
c1ccc(N2[C@@H]3c4ccccc4C[C@H]2c2ccccc23)cc1 | 12.4 | . | . | i | . | .
COc1ccc(NC(=S)NC(=O)Cc2ccccc2)cc1 | 1.7 | -9.6 | 5.3 | i | -1.2 | 1.4
